NPC1 promoter act – activators of NPC1 promoter | Huh7 NPC1 promoter luciferase reporter, 24 h | Potency, µM (highest dose often 9.22 µM), inactives show at the highest dose activation, most hits filed as activators | 320,000 compounds, 2.4% hits; also: % of control where 0% means no effect; nearly all actives have a fitted effect of over 60% in size
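In 1536-well qHTS, Huh7 cells harboring an NPC1 promoter–luciferase construct received compound for 24 h; activation was quantified by luminescence following luciferase reagent addition.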
SMN2 splice enh – SMN2 splice variant enhancement; HEK293 SMN2-luciferase splicing reporter, luminescence, 30-36 h; Potency, µM (doses to about 46.1 µM), for the others: top-dose activity change, positive = activation, actives largely listed as activators; 210,000 compounds, 2.8% hits; also: % of control where 0% means no effect; nearly all actives have a fitted effect of over 55% in size
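HEK293 cells carry an SMN2 […]–luciferase reporter in which exon 7 inclusion puts luciferase in frame. Cells were plated 10-12 h before compound addition, then incubated 30-36 h at 37C. ONE-Glo luminescence was read; sodium butyrate at 4.5 mM final served as control.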
FLuc modulator – inhibits or activates purified firefly luciferase, miR-21 counter-screen; AID 588342; Potency, µM (top dose mostly 57.5 µM), inactives show top-dose activity change, negative = inhibition, hits mostly inhibitors; purified FLuc, Km substrates, luminescence inhibition; P08659; 360,000 compounds, 6.9% hits;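 also: plate controls were vehicle for no effect and reference inhibitor for full effect; nearly all actives have a fitted effect of over 55% in size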
Target sequence (P08659 whole entry, looked up): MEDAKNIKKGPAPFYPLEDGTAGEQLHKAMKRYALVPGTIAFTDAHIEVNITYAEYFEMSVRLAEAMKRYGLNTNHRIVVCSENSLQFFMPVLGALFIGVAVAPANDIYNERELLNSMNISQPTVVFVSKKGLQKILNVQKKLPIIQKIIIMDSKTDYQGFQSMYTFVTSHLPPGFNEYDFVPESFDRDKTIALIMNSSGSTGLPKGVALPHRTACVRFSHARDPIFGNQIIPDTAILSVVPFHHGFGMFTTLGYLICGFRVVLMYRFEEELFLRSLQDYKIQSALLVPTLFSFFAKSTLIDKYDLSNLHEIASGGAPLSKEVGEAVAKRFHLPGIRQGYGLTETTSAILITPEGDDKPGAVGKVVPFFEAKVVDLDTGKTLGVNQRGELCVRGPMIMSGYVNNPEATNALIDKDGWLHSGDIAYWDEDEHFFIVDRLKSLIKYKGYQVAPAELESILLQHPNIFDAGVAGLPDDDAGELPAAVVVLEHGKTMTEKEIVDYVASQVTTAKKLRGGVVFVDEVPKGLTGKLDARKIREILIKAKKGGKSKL
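Biochemical qHTS of compounds, final roughly 60 µM downward over six points, against 10 nM purified firefly luciferase using Km concentrations of substrates (10 uM D-luciferin, 10 uM ATP) in Tris acetate pH 7.5 buffer; luminescence output.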
KinaseGlo FLuc – blocks Kinase-Glo luciferase, a counter-screen artifact; Kinase-Glo luciferase, ATP luminescence, 8 min; Potency, µM (titrated, usually from 38.3 µM), without a hit: top-dose activity change, negative = inhibition, usual class: inhibitors; 200,000 compounds, 0.28% hits; also: % is scaled to controls: 0 for no effect and ±100 for the full control effect; nearly all actives have a fitted effect of over 60% in size
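Substrate mix (final 50 mM imidazole pH 7.2, 50 mM KCl, 7 mM MgCl2, 10 uM ATP, 0.01% Tween 20, 0.05% BSA) plus pin-tool compound, then Kinase-Glo detection mix; 8 min ambient, luminescence read.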
Rab9 prom act – Rab9 promoter activation; Huh7 Rab9 promoter-luciferase reporter, luminescence, 24 h; Potency, µM (series often up to 9.22 µM), inactives show at the highest dose activation, negative = inhibition, actives largely listed as activators; 320,000 compounds, 2.8% hits; AID 485297; also: % of control where 0% means no effect; nearly all actives have a fitted effect of over 60% in size
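Promoter activation is measured as luciferase luminescence in Huh7 cells stably transfected with a Rab9 promoter–luciferase construct, following 24 h compound exposure at 37 °C and 10 min reagent incubation at ambient temperature.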
ELG1 genotoxic – genotoxicity induction in ELG1-luciferase HEK293T cells; HEK293T ELG1-luciferase reporter, luminescence, 16 h; Potency, µM (series often up to 46 µM), for the others: top-dose activity change, positive = activation, hits mostly activators; 330,000 compounds, 1.3% hits; also: % of control where 0% means no effect; nearly all actives have a fitted effect of over 60% in size
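Reporter readout depends on ELG1 protein level, which increases with genetic stress. After 16 hr compound exposure at 37 °C, luciferase activity was quantified using ONE-Glo.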
Numbers without * were called inactive; ? = inconclusive; . = no result given. Rows were chosen to be rich in hits. Some 7.5% of all compounds tested hit in one or more screens of this group. Calls follow the shape of the dose curve; as a rule, active = well fitted curve in the direction sought with a large enough effect; inconclusive = small, poorly fitted or top-dose-only effect, or another doubt; inactive = no such curve, though single readings can be large; an effect the other way counts as inactive or inconclusive. Potency is read from the fitted curve at half-maximal effect.

SMILES	NPC1 promoter act	SMN2 splice enh	FLuc modulator	KinaseGlo FLuc	Rab9 prom act	ELG1 genotoxic
CCOc1ccc(/C=C/c2nc3ccccc3n2S(=O)(=O)c2ccc(Br)cc2)cc1	.	2.82µM*	0.849µM*	.	.	.
Fc1ccccc1-c1cc2ccccc2cn1	?	.	4.78µM*	.	-0.9%	?
NC(=O)c1ccc(-c2nc(-c3ccc4c(c3)OCO4)c(-c3ccccn3)[nH]2)cc1	.	2.7%	.	2.8%	.	.
CC(C)(C)c1ccc(-c2nc(C#N)c(NCCCn3ccnc3)o2)cc1	-3.8%	.	21.3µM*	.	-0.8%	-2.2%
O=C(N/C=C/c1ccco1)NCc1ccccc1	-1.6%	7.4%	-10.2%	1.0%	1.3%	0.4%
COc1ccccc1N1C(=O)S/C(=C\c2cc(C)n(C)c2C)C1=O	3.55µM*	14.1µM*	12µM*	0.6%	2.51µM*	?
CC(C)Cc1cc(C(=O)NCc2cccs2)no1	?	12.6µM*	15.1µM*	-3.7%	?	16.4µM*
Cc1nc2sc(C(=O)NCc3ccc(Cl)cc3)c(NC(=O)c3ccccc3)c2c(C)c1C	.	1.4%	-7.2%	.	.	.
COC(=O)CCNC(=O)c1ccc2nc(Cc3ccc(OC)c(OC)c3)oc2c1	?	.	16.9µM*	.	?	18.5%
Cc1cc(/C=N/Nc2ccc([N+](=O)[O-])cn2)c(C)n1-c1ccc(C(=O)O)cc1	0.1%	-8.9%	?	-0.9%	0.0%	11.1%
CCc1ccc(NC(=O)c2noc3c2CCc2ccccc2-3)cc1	23.5%	21.5%	10.7µM*	-2.9%	?	?
O=C(CCSc1ccc(Cl)cc1)N1CCCCCC1	?	7.4%	19µM*	-2.0%	3.55µM*	14.3%
COCCCNC(=O)Cn1c(=O)n(-c2ccc(Cl)cc2)c(=O)c2c3c(sc21)CCCCC3	.	2.6%	1.8%	.	.	.
COC(=O)c1ccc(Sc2ccc(C)cc2)c(N)c1	15.0%	-15.7%	19µM*	-0.5%	23.7%	2.7%
COc1cc(-c2nnc(-c3ccco3)o2)ccc1OCc1ccccc1	17.2%	?	15.1µM*	4.0%	16.7%	10.8%
CCN(C(=O)CN(C)Cc1cccc(Cl)c1Cl)c1c(N)n(Cc2ccccc2)c(=O)[nH]c1=O	-0.7%	9.9%	-0.4%	2.4%	-7.8%	1.6%
Cc1nc(NC2CCCCC2)c2nc(-c3ccccc3)n(CCCN(C)C)c2n1	.	-24.4%	.	-0.1%	.	.
N#C/C(=C/c1cccc(O)c1)C(=O)NCc1ccc(Cl)cc1	11.4%	.	-4.3%	.	2.9%	10.2%
Cc1ccc(OCC(=O)Nc2ccc(S(=O)(=O)N(Cc3ccccc3)c3ccccc3)cc2)cc1	.	.	-2.9%	.	.	.
O=C(Nc1ccc2nc3n(c(=O)c2c1)CCCCC3)c1ccccn1	1.58µM*	3.16µM*	7.57µM*	-9.4%	1.12µM*	?
CCN(CC)C(=O)Cn1ncc2c([nH]c3ccc(C)cc32)c1=O	.	.	0.1%	.	.	.
C/C(=N/NC(=O)c1ccc(Br)o1)c1cccc(NC(=O)c2ccc(F)cc2)c1	-2.5%	.	10.7µM*	.	3.4%	-8.9%
CCOc1cc(/C=N/NC(=O)C(=O)Nc2cc(Cl)ccc2C)ccc1O	-0.5%	10.9%	-1.3%	-2.1%	-9.4%	9.8%
Cc1ccc(-n2cc3c(=O)n(C)c(=O)n(C)c3c2)cc1C	27.7%	2.9%	?	0.2%	26.9%	0.5%
COc1ccc(OC)c(CNc2ccc3c(c2)nc(C)n3C)c1	0.7%	.	-16.0%	.	-2.8%	0.4%
C/C(=N/NC(=O)CN1CCN(S(=O)(=O)c2ccc(C)cc2)CC1)c1ccco1	-3.5%	.	4.7%	.	0.1%	0.0%
COc1ccc(C(=O)NCC(c2cccnc2)N2CCc3ccccc3C2)cc1 (stereo not drawn)	.	.	-0.6%	.	.	.
O=C(CCc1nc2ccccc2s1)OCc1ccccc1	-1.0%	-9.7%	-18.3%	2.5%	9.1%	-0.4%
CC1=NN(C(N)=S)C(=O)C1N=Nc1cccc(Cl)c1C (stereo not drawn)	?	.	10.7µM*	.	3.55µM*	7.2%

Screens from PubChem BioAssay.
